PubChem BioAssay (Tox21)
Inconclusive results are not listed. Active and inactive are the calls of the source. Unless noted, calls follow the shape of the dose curve; as a rule, active = well fitted curve in the direction sought with a large enough effect in the repeat runs; inconclusive = weak or mixed curves; inactive = no such curve, though single readings can be large; an effect the other way counts as inactive or inconclusive.

Experiments:
[1] = qHTS assay to identify small molecule agonists of the RXR signaling pathway - cell viability counter screen (AID 1159529);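 also: HEK 293T cells carrying an RXR-alpha UAS beta-lactamase reporter; series mostly up to about 77 µM; nearly all actives have a fitted effect of over 50% in size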
How it was run: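 Viability read-out for the RXR-alpha agonist qHTS: luminescent CellTiter-Glo signal after 30 min at RT. HEK 293T bla reporter cells, 2% charcoal-stripped FBS, 16 hr compound incubation; tetraoctyl ammonium bromide as cytotoxic control.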

[2] = qHTS assay to identify small molecule antagonists of the retinoid acid receptor (RAR) signaling pathway - cell viability counter screen (AID 1159551); also: nearly all actives have a fitted effect of over 35% in size
How it was run: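 C3RL4 cells were seeded overnight at 37 C, then treated with compounds plus 1 uM (final) retinol for 6 h at 37 C. Viability was read as ATP by CellTiter-Glo luminescence after 30 min at room temperature.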

[3] = qHTS assay to identify small molecule antagonists of the estrogen related receptor (ERR) signaling pathway from Tox21 library - cell viability counter screen (AID 1224834); also: nearly all actives have a fitted effect of over 30% in size; also: potency is read from the fitted curve at half-maximal effect
How it was run: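 ERR reporter cells were plated 6 h before compound addition, then exposed to test compounds in DMSO for 17.5 h at 37 C. Viability was read as CellTiter-Fluor fluorescence after a 30-minute incubation at 37 C.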

[4] = qHTS assay to identify small molecule agonists of the constitutive androstane receptor (CAR) signaling pathway - cell viability counter screen (AID 1224836); also: series mostly up to about 92 µM; nearly all actives have a fitted effect of over 45% in size
How it was run: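 Multiplexed viability check: HepG2-CYP2B6-hCAR cells, 15-point compound dosing, 0.75 uM PK11195 final, 23 h at 37 C, CellTiter-Fluor fluorescence.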

[5] = qHTS assay to identify small molecule antagonists of the constitutive androstane receptor (CAR) signaling pathway - cell viability counter screen (AID 1224837); also: series mostly up to about 92 µM; nearly all actives have a fitted effect of over 45% in size
How it was run: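 HepG2 cells stably expressing hCAR and a CYP2B6-2.2kb reporter were plated and pre-incubated 4 hr at 37 C/5% CO2, then given compounds at 15 concentrations plus 50 nM CITCO (final). After 23 hr, viability was read by CellTiter-Fluor fluorescence.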

[6] = target: Nuclear receptor subfamily 1 group I member 3 (Homo sapiens) (UniProt Q14994); assay: qHTS assay to identify small molecule antagonists of the constitutive androstane receptor (CAR) signaling pathway (AID 1224838); also: nearly all actives have a fitted effect of over 40% in size; also: potency is read from the fitted curve at half-maximal effect
Chain of Nuclear receptor subfamily 1 group I member 3 (Homo sapiens) (Q14994 whole entry, looked up): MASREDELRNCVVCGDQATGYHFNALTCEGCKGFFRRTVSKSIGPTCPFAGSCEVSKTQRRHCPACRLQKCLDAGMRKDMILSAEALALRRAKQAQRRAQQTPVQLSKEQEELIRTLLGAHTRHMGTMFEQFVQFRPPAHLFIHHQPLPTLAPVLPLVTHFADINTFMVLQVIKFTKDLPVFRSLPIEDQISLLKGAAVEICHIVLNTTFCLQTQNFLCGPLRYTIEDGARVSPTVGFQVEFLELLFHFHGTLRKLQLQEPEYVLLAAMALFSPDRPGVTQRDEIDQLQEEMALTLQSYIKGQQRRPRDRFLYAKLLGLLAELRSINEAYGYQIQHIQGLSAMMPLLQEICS
How it was run: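 HepG2 cells stably co-transfected with hCAR and a CYP2B6-2.2kb luciferase reporter were seeded 4 h before compound addition at 15 concentrations. Cells were stimulated with 50 nM CITCO (final) for 24 h at 37 C; luciferase luminescence was then read.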

[7] = target: Nuclear receptor subfamily 1 group I member 3 (Homo sapiens) (UniProt Q14994); assay: qHTS assay to identify small molecule agonists of the constitutive androstane receptor (CAR) signaling pathway (AID 1224839);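 also: HepG2 cells stably carrying human CAR and a CYP2B6 luciferase reporter; series mostly up to about 92 µM; nearly all actives have a fitted effect of over 15% in size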
How it was run: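 Using human hepatoma HepG2 cells engineered with hCAR and a CYP2B6-2.2kb reporter, 15-concentration compound series were incubated 24 h alongside PK11195 at 0.75 uM final, with luminescence quantified afterwards.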

[8] = qHTS assay to identify small molecule antagonists of the estrogen related receptor signaling pathway with the pleiotropic PPARgamma coactivator (PGC) from Tox21 10K library - cell viability counter screen (AID 1224840; active = well fitted cell-killing curve with a large enough effect in the repeat runs, not every such curve was filed as active; also: nearly all actives have a fitted effect of over 40% in size)
How it was run: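 PGC/ERR cells were seeded at 2,000 cells/well and left 6 hours at 37 C/5% CO2 before pin-tool addition of compounds in DMSO. After 17.5 hours at 37 C, CellTiter-Fluor was added and fluorescence read 30 minutes later.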

[9] = qHTS assay to identify small molecule antagonists of the estrogen related receptor signaling pathway with the pleiotropic PPARgamma coactivator (PGC) from Tox21 10K library (AID 1224841; call rule not given here; also: series mostly up to about 92 µM; actives are mostly falling curves and most rising ones were filed inactive; nearly all actives have a fitted effect of over 50% in size)
How it was run: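 PGC/ERR reporter cells were seeded at 2,000 cells/well and held 6 hours at 37 C/5% CO2 before pin-tool addition of compounds in DMSO. After 18 hours at 37 C, One-Glo was added and luminescence read after 30 minutes at room temperature.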

[10] = target: Thyrotropin receptor (Homo sapiens) (UniProt P16473); assay: qHTS assay to identify small molecule agonists of the thyroid stimulating hormone receptor (TSHR) signaling pathway (AID 1224843; calls by dose curve; also: nearly all actives have a fitted effect of over 45% in size; also: potency is read from the fitted curve at half-maximal effect)
Chain of Thyrotropin receptor (Homo sapiens) (P16473 whole entry, looked up): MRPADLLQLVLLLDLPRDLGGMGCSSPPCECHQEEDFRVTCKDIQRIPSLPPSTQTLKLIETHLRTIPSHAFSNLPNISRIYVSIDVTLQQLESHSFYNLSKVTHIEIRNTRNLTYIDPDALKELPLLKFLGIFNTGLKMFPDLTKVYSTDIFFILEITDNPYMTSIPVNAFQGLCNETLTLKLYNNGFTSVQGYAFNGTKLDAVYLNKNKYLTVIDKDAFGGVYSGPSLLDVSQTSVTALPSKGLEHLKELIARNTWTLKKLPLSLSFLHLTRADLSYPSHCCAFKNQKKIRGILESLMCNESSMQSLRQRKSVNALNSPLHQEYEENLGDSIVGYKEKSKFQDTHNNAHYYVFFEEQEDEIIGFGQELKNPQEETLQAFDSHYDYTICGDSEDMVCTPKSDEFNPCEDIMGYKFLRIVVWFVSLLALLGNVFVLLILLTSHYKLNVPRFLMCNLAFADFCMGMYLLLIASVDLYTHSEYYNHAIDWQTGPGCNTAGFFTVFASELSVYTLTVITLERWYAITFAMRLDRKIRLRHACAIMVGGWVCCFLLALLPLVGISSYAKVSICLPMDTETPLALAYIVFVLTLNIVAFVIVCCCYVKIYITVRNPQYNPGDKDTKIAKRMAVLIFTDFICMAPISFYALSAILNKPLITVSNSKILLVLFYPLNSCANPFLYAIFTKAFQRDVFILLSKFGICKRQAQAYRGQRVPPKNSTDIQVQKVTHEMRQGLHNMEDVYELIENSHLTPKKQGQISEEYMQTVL
How it was run: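 Cell line HEK293 with TSHR; density 800/well. Exposure 30 min RT. Readout HTRF cAMP (cAMP-d2/anti-cAMP-cryptate), 1 h RT before reading.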

[11] = qHTS assay to identify small molecule agonists of the retinoic acid receptor (RAR) signaling pathway (AID 1159553)
How it was run: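 C3RL4 cells carrying a RARE luciferase reporter were plated overnight at 37 C, then exposed to compounds in DMSO for 6 hr at 37 C and 5% CO2. Luminescence was read 30 min after luciferase reagent addition at room temperature.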

[12] = target: Luciferin 4-monooxygenase (Photinus pyralis) (UniProt P08659); assay: qHTS assay to identify small molecule inhibitors of firefly luciferase (AID 1224835); also: series mostly up to about 120 µM; nearly all actives have a fitted effect of over 25% in size
Chain of Luciferin 4-monooxygenase (Photinus pyralis) (P08659 whole entry, looked up): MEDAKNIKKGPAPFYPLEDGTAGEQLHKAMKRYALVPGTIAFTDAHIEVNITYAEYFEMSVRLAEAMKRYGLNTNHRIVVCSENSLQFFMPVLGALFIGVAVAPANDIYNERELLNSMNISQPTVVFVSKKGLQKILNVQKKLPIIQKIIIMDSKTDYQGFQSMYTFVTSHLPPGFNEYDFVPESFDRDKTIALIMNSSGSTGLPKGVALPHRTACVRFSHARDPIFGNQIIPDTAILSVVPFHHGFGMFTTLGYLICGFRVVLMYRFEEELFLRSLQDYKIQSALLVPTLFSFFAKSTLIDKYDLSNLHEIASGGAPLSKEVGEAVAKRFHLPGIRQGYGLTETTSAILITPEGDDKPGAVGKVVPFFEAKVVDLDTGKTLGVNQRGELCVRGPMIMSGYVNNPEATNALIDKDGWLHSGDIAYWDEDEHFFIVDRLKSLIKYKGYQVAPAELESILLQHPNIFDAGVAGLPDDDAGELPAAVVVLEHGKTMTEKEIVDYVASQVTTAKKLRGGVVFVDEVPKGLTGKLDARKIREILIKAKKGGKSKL
How it was run: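 Quantitative HTS format; KM concentrations of both substrates. Purified P. pyralis FLuc activity quantified from luminescence images.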

[13] = qHTS assay to identify small molecule agonists of the estrogen related receptor signaling pathway with the pleiotropic PPARgamma coactivator (PGC) from Tox21 10K library (AID 1224842); also: nearly all actives have a fitted effect of over 15% in size; also: potency is read from the fitted curve at half-maximal effect
How it was run: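 PGC/ERR reporter cells (NTP line) were seeded 2,000 per well, rested 6 h at 37 C/5% CO2, then pin-dosed with compounds in DMSO for 18 h at 37 C; luciferase read by One-Glo luminescence after 30 min at room temperature.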

[14] = qHTS assay to identify small molecule antagonists of the estrogen related receptor (ERR) signaling pathway - cell viability counter screen (AID 1224818);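 also: series mostly up to about 46 µM; viability measured after 17.5 h of compound exposure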
How it was run: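 ERR reporter cells plated 6 h at 37 C/5% CO2, then compounds in DMSO pin-transferred and incubated 17.5 h at 37 C. Viability read as CellTiter-Fluor fluorescence after 30 min at 37 C.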

[15] = qHTS assay to identify small molecule antagonists of the estrogen related receptor (ERR) signaling pathway (AID 1224819;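 also: luminescence from an ERR-driven luciferase reporter measured with One-Glo reagent; series mostly up to about 46 µM; nearly all actives have a fitted effect of over 50% in size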)
How it was run: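 ERR reporter cells were plated at 2,000 cells/well and left 6 h at 37 C/5% CO2 before pin-tool transfer of compounds in DMSO. After 18 h at 37 C, One-Glo was added and luminescence was read 30 min later at room temperature.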

[16] = qHTS assay to identify small molecule agonists of the estrogen related receptor (ERR) signaling pathway (AID 1224820)
How it was run: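 ERR reporter cell line (from NTP), 2,000 cells/well, incubated 6 h before compound addition, then 18 h at 37 C. Luminescence measured 30 min after One-Glo reagent at room temperature.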

[17] = system: estrogen-related receptor alpha (ERRalpha) with PGC-1alpha coactivator, human; assay: qHTS assay to identify small molecule antagonists of the estrogen related receptor signaling pathway with the pleiotropic PPARgamma coactivator (PGC) (AID 1224821; calls by dose curve;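 also: series mostly up to about 46 µM; lower luminescence signal means antagonism of PGC/ERR signalling; nearly all actives have a fitted effect of over 50% in size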)
How it was run: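 PGC/ERR reporter cell line, plated 6 h before compound addition, then exposed 18 h at 37 °C. Luciferase activity read by luminescence 30 min after One-Glo addition; decrease indicates antagonism.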

[18] = qHTS assay to identify small molecule antagonists of the estrogen related receptor signaling pathway with the pleiotropic PPARgamma coactivator (PGC) cell viability counter screen (AID 1224822; also: series mostly up to about 46 µM)
How it was run: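 PGC/ERR cells were seeded at 2,000 cells/well, rested 6 h at 37 C/5% CO2, then given compounds in DMSO by pin tool and incubated 17.5 h at 37 C. Viability came from CellTiter-Fluor fluorescence after 30 min.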

[19] = qHTS assay to identify small molecule agonists of the estrogen related receptor signaling pathway with the pleiotropic PPARgamma coactivator (PGC) (AID 1224823)
How it was run: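 PGC/ERR reporter cells seeded 6 h, then exposed to compounds (23 nL in DMSO) for 18 h at 37 C. One-Glo luciferase luminescence read after 30 min at room temperature.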

Measured: Potency

Cn1sccc1=O
inactive: [1] | [2] | [3] | [4] | [5] | [7] | [8] | [9] | [10]
active: [6] 24.3 µM

O=[N+]([O-])c1cccc(Cl)c1Cl
inactive: [1] | [2] | [11] | [3] | [4] | [5] | [6] | [7] | [8] | [9] | [10]

c1ccc(-c2nc[nH]c2-c2ccccc2)cc1
inactive: [1] | [2] | [3] | [12] | [4] | [5] | [6] | [7] | [8] | [10]

Cc1ccccc1N=Nc1ccc(N=Nc2c(O)ccc3ccccc23)c(C)c1
inactive: [1] | [2] | [3] | [4] | [5] | [6] | [8] | [9] | [13] | [10]

CC(C)(C)c1cc(O)c(C(C)(C)C)cc1O
inactive: [1] | [2] | [12] | [13] | [10]
active: [3] 48.6 µM

S=C(S)NCCNC(=S)S
inactive: [1] | [2] | [3] | [12] | [4] | [5] | [8] | [10]

Nc1nc(N)c(-c2ccccc2)s1
inactive: [1] | [2] | [3] | [12] | [4] | [5] | [9] | [13]

O=C(O)C1CCC(C(=O)O)CC1 (configuration not stated)
inactive: [1] | [2] | [11] | [3] | [12] | [4] | [5] | [7] | [9] | [13] | [10]

CC1(C)[C@H]2CC[C@]1(C)[C@H](O)C2
inactive: [1] | [2] | [3] | [12] | [4] | [5] | [6] | [10]

OC(CCN1CCCCC1)(c1ccccc1)C1CCCCC1 (configuration not stated)
inactive: [1] | [2] | [14] | [15] | [16] | [17] | [18] | [19] | [3] | [12] | [4] | [8] | [9] | [13]

CC(C)=CCCC(C)CC=O (configuration not stated)
inactive: [1] | [2] | [3] | [12] | [4] | [5] | [10]

CC(C)c1ccccc1C(C)C
inactive: [1] | [2] | [3] | [4] | [5] | [8]

O=S(=O)(O)c1ccc(O)c2ncccc12
inactive: [1] | [2] | [3] | [12] | [4] | [5] | [6] | [8] | [10]

O=S1(=O)N=C(O)c2ccccc21
inactive: [1] | [2] | [11] | [3] | [4] | [5] | [8] | [10]

Cc1c(Cn2ccnc2)c2ccccc2n1CCC(=O)O
inactive: [1] | [2] | [3] | [12] | [4] | [5] | [8] | [10]

CC(=O)SCc1ccco1
inactive: [1] | [2] | [3] | [12] | [4] | [5] | [6] | [7] | [8] | [10]

CCCCCCCCCC=O
inactive: [1] | [2] | [3] | [12] | [4] | [5] | [8] | [10]

N#CCCNCCC#N
inactive: [1] | [2] | [3] | [12] | [4] | [5] | [8] | [10]

NCc1ccccc1
inactive: [1] | [2] | [3] | [12] | [4] | [5] | [6] | [7] | [9] | [13] | [10]

CC(=O)O[C@H]1C[C@@H]2CC[C@@H]3[C@H](CC[C@@]4(C)[C@H]3C[C@H]([N+]3(C)CCCCC3)[C@@H]4OC(C)=O)[C@@]2(C)C[C@@H]1N1CCCCC1
inactive: [1] | [2] | [3] | [12] | [4] | [5] | [6] | [7] | [8] | [10]

Oc1ccc(C(O)CNCCCCCCNCC(O)c2ccc(O)c(O)c2)cc1O (configuration not stated)
inactive: [1] | [2] | [3] | [12] | [4] | [5] | [6]
active: [13] 7.5 µM | [10] 6.68 µM

CCCC[C@H]1CN(CC2CCOCC2)C(=O)OC12CCN(C1(C)CCN(C(=O)c3c(C)ncnc3C)CC1)CC2
inactive: [1] | [2] | [3] | [12] | [4] | [5] | [7] | [8] | [9] | [13] | [10]

Cc1ccc(C(N)=O)cc1N
inactive: [1] | [2] | [3] | [12] | [4] | [5] | [8] | [9] | [13] | [10]

CCOC(=O)CC(C)C
inactive: [1] | [2] | [3] | [12] | [4] | [5] | [6] | [7] | [10]

CCCCOCCOCCOCCOCCO
inactive: [1] | [2] | [3] | [12] | [4] | [5] | [8] | [10]

CCCCOC(=O)c1ccccc1C(=O)OCC(CC)CCCC (configuration not stated)
inactive: [1] | [2] | [3] | [12] | [4] | [5] | [7] | [8] | [10]
